Where “and” joins values, the source holds several entries; their conditions need not be identical. Identical values can stand only once. Screen size: about 5,500 compounds; about 2,000 (36%) were called active. About 18% were inconclusive and are not listed. No stated cut-off is given here; in the data, active means normalized growth mostly below about 0.91 (no sharp cut-off); inconclusive means no clear call, values can overlap the other calls; inactive means mostly above about 0.92. This is one part of the list.
Assay: chemical genetic growth profiling, strain panel (AID 1159580);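 further: tested at 20 µM; growth read once vehicle control cultures reached saturation at 30 °C; 1 = growth at the plate median or of vehicle wells; lower values mean less growth of the strain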
Conditions: S. cerevisiae deletion strains, growth OD

Measured: normalized growth

CCN1CCN(C(=O)NC(C(=O)N[C@@H]2C(=O)N3[C@@H]2SC(C)(C)[C@@H]3C(=O)O)c2ccccc2)C(=O)C1=O (stereo partly specified)
inactive: locus YAL013W, strain DEP1, active compounds read low 1.01 | locus YAL021C, strain ccr4, active compounds read low 1 | locus YAL026C, strain drs2, active compounds read low 0.999 | locus YAL030W, strain snc1, active compounds read low 1.01 | locus YBL061C, strain skt5, active compounds read low 0.999 | locus YBR009C, strain hhf1, active compounds read low 1.02 | locus YBR021W, strain FUR4, active compounds read low 1.01 | locus YBR023C, strain chs3, active compounds read low 1.01 | locus YBR171W, strain sec66, active compounds read low 1 | locus YBR229C, strain ROT2, active compounds read low 1.01 | locus YBR231C, strain swc5, active compounds read low 0.98 | locus YBR279W, strain paf1, active compounds read low 1 | locus YCL011C, strain gbp2, active compounds read low 1.02 | locus YCL016C, strain dcc1, active compounds read low 1 | locus YCL029C, strain bik1, active compounds read low 1.02 | locus YCL061C, strain MRC1, active compounds read low 0.995 | locus YCL069W, strain vba3, active compounds read low 0.99 | locus YCR088W, strain abp1, active compounds read low 1 | locus YDL005C, strain med2, active compounds read low 0.988 | locus YDL035C, strain GPR1, active compounds read low 0.988 | locus YDL040C, strain nat1, active compounds read low 0.989 | locus YDL074C, strain BRE1, active compounds read low 0.993 | locus YDL101C, strain DUN1, active compounds read low 1.02 | locus YDL134C, strain PPH21, active compounds read low 1.01 | locus YDL185W, strain tfp1, active compounds read low 1.02 | locus YDL192W, strain arf1, active compounds read low 1.01 | locus YDR001C, strain nth1, active compounds read low 0.991 | locus YDR069C, strain doa4, active compounds read low 0.997 | locus YDR101C, strain arx1, active compounds read low 1.01 | locus YDR137W, strain rgp1, active compounds read low 0.975 | locus YDR150W, strain NUM1, active compounds read low 1.02 | locus YDR159W, strain sac3, active compounds read low 1 | locus YDR162C, strain NBP2, active compounds read low 0.997 | locus YDR195W, strain ref2 0.959 | locus YDR297W, strain sur2, active compounds read low 0.996 | locus YDR318W, strain mcm21, active compounds read low 1.02 | locus YDR334W, strain swr1, active compounds read low 1 | locus YDR335W, strain msn5, active compounds read low 0.999 | locus YDR388W, active compounds read low 1.01 | locus YDR392W, strain spt3, active compounds read low 1.03 | locus YDR502C, strain sam2, active compounds read low 1.01 | locus YEL003W, strain gim4, active compounds read low 1.01 | locus YEL037C, strain rad23, active compounds read low 0.997 | locus YEL061C, strain CIN8 (second series), active compounds read low 1 | locus YEL061C, strain CIN8, active compounds read low 1.01 | locus YER015W, strain faa2, active compounds read low 0.992 | locus YER016W, strain bim1, active compounds read low 1 | locus YER110C, active compounds read low 1.02 | locus YER111C, strain swi4, active compounds read low 1 | locus YER155C, strain BEM2 (second series), active compounds read low 0.993 | locus YER155C, strain BEM2, active compounds read low 0.991 | locus YER167W, strain BCK2, active compounds read low 1.01 | locus YFR010W, strain ubp6, active compounds read low 0.984 | locus YGL078C, strain dbp3, active compounds read low 1.01 | locus YGL086W, strain mad1, active compounds read low 1.02 | locus YGL167C, strain pmr1, active compounds read low 1 | locus YGL173C, strain kem1, active compounds read low 0.991 | locus YGL227W, strain vid30, active compounds read low 0.989 | locus YGL240W, strain doc1, active compounds read low 0.975 | locus YGL248W, strain PDE1, active compounds read low 1.01 | locus YGL253W, strain hxk2, active compounds read low 0.999 | locus YGR078C, strain PAC10, active compounds read low 1.02 | locus YGR135W, strain pre9, active compounds read low 1 | locus YGR229C, strain SMI1, active compounds read low 1 | locus YGR252W, strain gcn5, active compounds read low 1.01 | locus YHR013C, strain ard1, active compounds read low 0.975 | locus YHR027C, strain rpn1, active compounds read low 0.996 | locus YHR030C, strain SLT2, active compounds read low 1.01 and 1 | locus YHR079C, strain IRE1 (second series), active compounds read low 1.02 | locus YHR079C, strain IRE1, active compounds read low 1.01 | locus YHR094C, strain hxt1, active compounds read low 1.01 | locus YHR129C, strain ARP1, active compounds read low 1 | locus YHR142W, strain chs7, active compounds read low 0.998 | locus YHR200W, strain rpn10, active compounds read low 1.01 | locus YIL066C, strain RNR3, active compounds read low 1.01 | locus YIL073C, strain SPO22, active compounds read low 1.05 | locus YIL125W, strain kgd1, active compounds read low 1.01 | locus YIR030C, strain dcg1, active compounds read low 1.01 | locus YJL092W, strain hpr5, active compounds read low 1 | locus YJL095W, strain BCK1 (second series), active compounds read low 1 | locus YJL095W, strain BCK1, active compounds read low 1 and 0.999 | locus YJL115W, strain asf1, active compounds read low 0.996 | locus YJL129C, strain trk1, active compounds read low 0.993 | locus YJL134W, strain LCB3, active compounds read low 1.01 | locus YJL154C, strain vps35, active compounds read low 1 | locus YJL164C, strain tpk1, active compounds read low 0.99 | locus YJL166W, strain qcr8, active compounds read low 0.992 | locus YJL168C, strain set2, active compounds read low 1.01 | locus YJL187C, strain SWE1 (second series), active compounds read low 1.03 | locus YJR043C, strain POL32, active compounds read low 0.994 | locus YJR066W, strain TOR1, active compounds read low 0.953
